# Measurements published in PubChem BioAssay (NCATS).
# Records with an inconclusive call do not appear. Entries that show only a call come without a potency. Calls of active or inactive are those of the source. Calls come from the whole dose curve; as a rule, active = well fitted inhibition curve with a large enough effect; inconclusive = small, poorly fitted or top-dose-only effect; inactive = no such curve, though single readings can be large or run the other way.
# Experiments:
# [1] = test system: Zika virus NS2B-NS3 protease (unlinked complex); assay: Primary screen GU Rhodamine qHTS for Zika virus inhibitors: Unlinked NS2B-NS3 protease assay (AID 1347159); note: nearly all actives have a fitted effect of over 60% in size; note: potency is the fitted concentration of half-maximal effect
# Procedure, shortened: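 Unlinked NS2B/NS3, 25 nM; Rhod110 peptide, 1.5 microM; compounds, up to 114 microM. Reaction run 15 min at RT in 10 mM Tris-HCl pH 8.0, 0.01% Tween 20; kinetic fluorescence change fitted with a 4-parameter Hill model.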
# [2] = test system: Zika virus NS2B-NS3 protease (linked construct); assay: Primary screen NINDS Rhodamine qHTS for Zika virus inhibitors (AID 1347160); note: nearly all actives have a fitted effect of over 55% in size
# Procedure, shortened: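 Single-chain NS2B-NS3 protease, 25 nM, pH 8.0; compounds preincubated 15 min. Activity: Rhodamine110 release from 1.5 microM substrate over 15 min, room temperature, data fitted to 4-parameter Hill.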
SMILES,Potency [1],Potency [2]
O=c1[nH]ccc2cc(OC3CCNCC3)ccc12,inactive,inactive
CNC12CC3C[C@@](C)(C1)C[C@](C)(C3)C2,inactive,inactive
CC(C)=CCC[C@](C)(O[C@@H]1O[C@H](CO)[C@@H](O)[C@H](O)[C@H]1O)[C@H]1CC[C@]2(C)[C@@H]1[C@H](O)CC1[C@@]3(C)CC[C@H](O)C(C)(C)C3[C@@H](O[C@@H]3O[C@H](CO)[C@@H](O)[C@H](O)[C@H]3O)C[C@]12C (some centres not stated),inactive,inactive
C[C@H](Nc1ncnc2nc[nH]c12)c1cc2ccc(F)cc2nc1-c1ccccn1,inactive,inactive
COc1cc(O)c([C@@H](CC(=O)N2CC(C)CC(C)C2)c2ccc3c(c2)OCO3)c(OC)c1 (some centres not stated),inactive,–
CO[C@H]1/C=C/[C@@](C)(O)/C=C/C(=O)O[C@H](C)[C@@H](C)CC/C=C/1C,inactive,inactive
CC(C)CC(=O)OC1OC=C(CO[C@@H]2O[C@H](CO)[C@@H](O)[C@H](O)[C@H]2O)C2CC(O)C(O)(CO)C12 (some centres not stated),inactive,–
C=C(C)C1CC[C@]2(C(=O)O)CC[C@]3(C(=O)O)[C@H](CCC4[C@@]5(C)CC[C@H](O)C(C)(C)C5CC[C@]43C)C12 (some centres not stated),inactive,inactive
C=C1CCC2C(C)(C)C(O)CCC2(C)C1CCC(C)CCO (configuration not stated),7.08 µM (active),–
COc1ccc(C(=O)Nc2ncc(-c3ccc(C(=O)O)cc3)s2)cc1,28.2 µM (active),–
Cc1cc(O)c(-c2ccc([C@@H](C)CN(C)C)cc2)c2c1[nH]c(=O)c1sccc12,inactive,inactive
CC(=O)OCC1(O)CCC2C(COC3OC(CO)C(O)C(O)C3OC(=O)/C=C/c3ccc(O)cc3)=COC(OC(=O)CC(C)C)C21 (configuration not stated),inactive,–
Cc1cc(Nc2cc(N3CCN(C)CC3)nc(/C=C/c3ccccc3)n2)n[nH]1,inactive,inactive
O=C(NCc1ccccn1)Nc1nnc(-c2ccco2)o1,inactive,inactive
CN=C(N)NCCCCC/C=C(/C)CC(C)C1OC(=O)C(C)C(O)/C=C/C(C)C(O)CC(O)C(C)C(O)CCC(C)C(O)CC2(O)OC(CC(OC(=O)CC(=O)O)CC(O)CC(O)C(C)C(O)/C(C)=C/CCC1C)CC(O)C2O (configuration not stated),inactive,inactive
O=C1CCC(=O)N(O)CCCCCNC(=O)CCC(=O)N(O)CCOCCNC(=O)CCC(=O)N(O)CCCCCN1,inactive,inactive
CNS(=O)(=O)c1ccccc1Nc1nc(Nc2ccc(N3CCN(C)CC3)cc2OC)ncc1Cl,inactive,inactive
CC1OC(OC2CCC3(C)C(CCC4(C)C3CC=C3C5CC(C)(C)CCC5(C(=O)OC5OC(CO)C(O)C(O)C5O)CCC34C(=O)O)C2(C)C)C(O)C(O)C1O (configuration not stated),inactive,inactive
C/C=C/C=C/C=C/C(=O)OC1C=C(C=O)C(O)(C(=O)O)C2(C)CCCC(C)(C)C12 (configuration not stated),8.91 µM (active),–
CO[C@H]1C[C@@H]2CC[C@@H](C)[C@@](O)(O2)C(=O)C(=O)N2CCCC[C@H]2C(=O)O[C@H]([C@H](C)C[C@@H]2CC[C@H](n3cnnn3)[C@H](OC)C2)CC(=O)[C@H](C)/C=C(\C)[C@@H](O)[C@@H](OC)C(=O)[C@H](C)C[C@H](C)/C=C/C=C/C=C/1C,inactive,inactive
C=C(C)[C@@H]1CC[C@]2(C)CC[C@]3(C)[C@H](CC[C@@H]4[C@@]5(C)CC[C@@H](O)C(C)(C)[C@@H]5CC[C@]43C)[C@@H]12,inactive,inactive
CC(C)(C)C(=O)CN1C(=O)[C@H](NC(=O)Nc2cccc(C(=O)O)c2)CN(C2CCCCC2)c2ccccc21,10 µM (active),–
C=C1C[C@]23C[C@H]1[C@@H](O)C[C@H]2[C@@]12C=C[C@H](O)[C@@](C)(C(=O)O1)[C@H]2[C@@H]3C(=O)O,inactive,inactive
CCN(Cc1cccnc1)C(=O)CN(c1ccc(OC)nc1)S(=O)(=O)c1ccccc1C,inactive,inactive
O=C(CSc1nc2c(c(=O)n1-c1ccccc1)SCC2)Nc1ccc(-c2ccccc2)cn1,inactive,inactive
CC(C)(O)C1CCC(C)(C2CCC3(C)C4CCC5C(C)(C(=O)OC6OC(CO)C(O)C(O)C6O)C(O)CC(O)C56CC46CCC23C)O1 (configuration not stated),inactive,inactive
C[C@@H]1O[C@@H](O[C@H]2[C@H](O)[C@@H](O)[C@H](OC3CCC4(C)C5CCC(C)(C(CO)OC6OC(CO)C(O)C(O)C6O)CC5=CCC4C3(C)C)O[C@@H]2CO)[C@H](O)[C@H](O)[C@H]1O (some centres not stated),inactive,inactive
